# Results reported in ChEMBL document CHEMBL4513216, “Probing the Open Global Health Chemical Diversity Library for Multistage-Active Starting Points for Next-Generation Antimalarials” (ACS Infect Dis, 2020).
# Out of some 69,000 compounds screened, about 8,600 (12%) showed an effect of 50% or more. Shown is part of a subset that was picked to be rich in strong results.
# Tested on: Plasmodium berghei
# Test: Screen against P. berghei liver stage (PbLuc), transformed with Luciferase, at 10uM
# Type: functional, HepG2
# Settings: tested at 10 uM
row,SMILES,INHIBITION
1,CCC1(O)CCCN(c2nc(C(C)(C)C)nc3c2cnn3C)C1 (stereo unspecified),48%
2,COc1ccc(C[C@H]2CN(C(=O)c3ccncc3)CC[C@@H]2OC)cc1,34.1%
3,CCCC(=O)N1CCc2c(CNS(C)(=O)=O)cncc2C1,13.5%
4,COc1cccc(Nc2nc(N3CCCC3)nc3c2CNCC3)c1,42.5%
5,CC(C)c1nnc(NC(=O)Cc2ccc(F)cc2)[nH]1,51.1%
6,CC(O)CN1CCN(Cc2csc(-c3ncccn3)n2)CC1 (stereo unspecified),60.8%
7,COc1ccccc1OC1CN(C(=O)CN(C)Cc2ccncc2)C1,-2.04%
8,O=C1CO[C@@H]2CN(S(=O)(=O)c3ccc(F)cc3)C[C@H]2N1,82.2%
9,Cc1ccc(CN2CCN(c3ncnc4[nH]cnc34)CC2CCO)cc1 (stereo unspecified),20%
10,Cn1nc(C(=O)NC2(c3ccc(Cl)cc3)CCCC2)ccc1=O,6.67%
11,Cc1cnn(CCNCc2nc(-c3ccsc3)oc2C)c1,47.4%
12,Cc1nc(CNCc2ccc(N3CCN(C)CC3)nc2)cs1,29.1%
13,CC(C)CO[C@H]1CN(S(=O)(=O)c2cn(C)cn2)[C@@H]2CCCO[C@H]12,53.9%
14,COc1ccccc1N1CCC(CNCc2cccc(O)c2)C1 (stereo unspecified),37.5%
15,Cc1cc(N2CCC3(CCCN(CCO)C3=O)C2)nc(C)c1C#N (stereo unspecified),38%
16,CC(C)CN(CC(O)c1ccc(F)cc1)C(=O)c1csnn1 (stereo unspecified),-3.48%

row,SMILES,INHIBITION
1,O=C(NC1CCCC1)c1ccnc(C2CCNCC2)c1,-11.3%
2,COC(=O)c1cc(CN2CCN(c3nc(C)cnc3C)CC2)ccc1O,51.2%
3,CCn1ccnc1CN1CCN(Cc2cc(C#N)ccc2F)CC1,35.9%
4,CCC[C@H]1CN(c2cncc(C(=O)N3CCCCC3)n2)C[C@@H]1N(C)C,-12.2%
5,Cc1cnn(CC2CN(CC(=O)Nc3cc(C)no3)CCO2)c1 (stereo unspecified),-103.725%
6,O=C(c1ccc[nH]1)N1CCn2cc(Cn3cncn3)nc2C1,10.8%
7,Cc1nc(N2CCCC2)nc2c1CCN(Cc1ccoc1)CC2,8.03%
8,O=S(=O)(c1cccc(Cl)c1)N1C[C@@H]2CCN[C@@H]2C1,-14.7%
9,CC1c2ncc(COCc3ccccn3)n2CCN1C1CCCC1 (stereo unspecified),37.8%
10,CC(C)C(=O)N1CC[C@H]2N(C)CC[C@@]2(C(=O)N2CCOCC2)CC1,14.9%
11,CCc1ncc(CN2CCN(CCOC)CC2)cn1,11.1%
12,CSCCC(NC(=O)c1ccc2ccccc2n1)C(=O)NC(C)C (stereo unspecified),40.5%
13,CC(C)=CCN1CCN(CCCc2ccccc2)[C@H]2CS(=O)(=O)C[C@H]21,51.3%
14,Cc1csc(C(Cc2ccsc2)NC(=O)Cn2cccnc2=O)n1 (stereo unspecified),34%
15,NC(=O)c1cc2c(nc1CCOc1ccc(F)cc1)CCC2,31.2%
